Bioassay records from PubChem.
HTR5A inv ag – counter-screen for OPRM1-OPRD1 inverse agonists: human HTR5A inverse agonism | actives 0.083% (n = 340,000) | AID 504634 | HTR5A cell line, luminescence | inhibition, % at 9.3 µM | P47898; in the data active = inhibition mostly above about 23%, no sharp cut-off; inactive = mostly below about 18%
HTR5A ag ctr – HTR5A agonism, opioid heterodimer counter-screen; P47898; HTR5A agonist assay, luminescence, cell-based; activation, % at 9.3 µM; actives 0.61% (n = 340,000); in the data active = activation mostly above about 9.5%, no sharp cut-off; inactive = mostly below about 7.6%
MOR-DOR inv ag-1 – inverse agonist of human OPRM1-OPRD1 heterodimerization; inhibition, % at 9.3 µM; cell-based MOR-DOR heterodimer luminescence, inverse agonism; AID 504357; actives 0.21% (n = 340,000); in the data active = inhibition above about 22%, passing the limit was not always enough
OPRM1-OPRD1 ag – OPRM1-OPRD1 heterodimerization agonism | cells, luminescence | activation, % at 9.3 µM | actives 0.3% (n = 340,000); in the data active = activation above about 18%
HTR2A ag – agonists of mouse serotonin 5-HT2A receptor (HTR2A) | P35363 | actives 0.66% (n = 360,000) | activation, % at 7.6 µM | AID 624169 | CHO-K1 mHTR2A beta-arrestin complementation, luminescence; percent of 30 µM serotonin response;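 active = activation above a run cutoff, the mean activation of all tested compounds plus 3 SD, cut at about 14% in these data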
Target sequence (P35363 whole entry, looked up): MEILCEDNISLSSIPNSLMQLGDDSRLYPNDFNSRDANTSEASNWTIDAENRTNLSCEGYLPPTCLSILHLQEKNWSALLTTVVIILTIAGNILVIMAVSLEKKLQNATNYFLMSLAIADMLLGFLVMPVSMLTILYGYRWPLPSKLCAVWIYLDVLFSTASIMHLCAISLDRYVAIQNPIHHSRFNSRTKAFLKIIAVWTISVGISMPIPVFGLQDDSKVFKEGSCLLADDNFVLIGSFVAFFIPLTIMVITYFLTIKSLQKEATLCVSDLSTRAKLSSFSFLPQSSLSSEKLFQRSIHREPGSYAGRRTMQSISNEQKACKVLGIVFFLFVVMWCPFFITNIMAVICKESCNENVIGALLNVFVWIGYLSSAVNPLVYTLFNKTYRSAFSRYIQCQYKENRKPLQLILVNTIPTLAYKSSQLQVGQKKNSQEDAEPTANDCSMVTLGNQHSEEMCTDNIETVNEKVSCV
MOR-DOR inv ag-2 – opioid heterodimer inverse agonism, HTR5A counter-screen. 190 tested, under 10 active. shares compounds with HTR5A inv ag. AID 504912. inhibition, % at 9.3 µM. U2OS counter-screen cells, complementation luminescence
HTR5A inv conf – HTR5A (human) inverse agonism, confirmation; shares compounds with HTR5A inv ag; HTR5A-expressing cells, luminescence; inhibition, % at 9.3 µM; 190 tested, under 10 active
A number is an active result; - = inactive; . = not tested or not shown. An excerpt weighted towards active compounds, which were near 1.6% of everything screened. Unless noted, the rule behind the calls is not given here.

SMILES	HTR5A inv ag	HTR5A ag ctr	MOR-DOR inv ag-1	OPRM1-OPRD1 ag	HTR2A ag	MOR-DOR inv ag-2	HTR5A inv conf
O=S1(=O)CC(N2CCC(Cc3ccccc3)CC2)CN1C1CCCC1 (stereo not drawn)	.	.	.	.	-	.	.
COc1cccc(CNCc2ccccc2Br)c1OC	36	-	-	-	-	-	-
CCOc1ccc(S(=O)(=O)n2ccc(C)n2)cc1	26	-	-	-	-	-	-
Cc1cc2n(n1)C(c1ccc3c(c1)OCO3)Nc1c(C)cccc1-2 (stereo not drawn)	33	-	-	-	-	-	-
CCOc1cc(/C=C2\CCC/C(=C\c3cc(Cl)c(O)c(OCC)c3)C2=O)cc(Cl)c1O	46	-	-	-	-	-	-
CC1(C(=O)NS(=O)(=O)C2CC2)CCCN(C(=O)Cc2ccc3ccccc3c2)C1 (stereo not drawn)	.	.	.	.	-	.	.
O=C(COC(=O)Cc1ccc(F)cc1)NCc1ccco1	34	-	-	-	-	-	-
Oc1cccc2ccc(/C=C/c3ccccc3Cl)nc12	62	-	-	-	-	-	47
COc1ccc(/C=C(/NC(=O)c2cccs2)C(=O)NCc2ccco2)cc1OC	44	-	-	-	-	-	-
CCCN1Cc2cccc(C(=O)NCc3ccccc3OC)c2C1=O	37	-	-	-	-	-	-
Oc1c(C(Nc2ccccn2)c2cccnc2)cc(Cl)c2cccnc12 (stereo not drawn)	54	-	-	-	-	56	77
CCc1ccc(OCc2n[nH]c(=S)n2Cc2ccccc2)cc1	-	-	-	-	-	.	.
CCN(CC(=O)Nc1ccc2c(c1)OCCO2)C(=O)c1cc(Cl)nc2ccccc12	33	-	-	-	-	-	-
C=CCN1C(=O)C(O)(CC(=O)c2ccccc2)c2ccccc21 (stereo not drawn)	-	-	-	-	-	.	.
COc1ccc(-c2cc(CNc3nc(NCc4ccccc4OC)nc4ccsc34)on2)cc1	.	.	.	.	-	.	.
CCN(CC)c1c(C)nc2ccc(C(=O)Nc3cc(-c4ccccc4)ccc3OC)cn12	.	.	.	.	-	.	.
COCc1cccc(-c2csc(C(C)(NC(C)=O)c3ccc(OC)cc3)n2)c1 (stereo not drawn)	.	.	.	.	-	.	.
Cc1ccccc1S(=O)(=O)NC(=O)C1(C)CCN1C(=O)CC(c1ccccc1)c1ccccc1 (stereo not drawn)	.	.	.	.	-	.	.
COc1ccc(NC(=O)N2CCCC(c3nc(-c4ccc(OC)cc4)no3)C2)cc1 (stereo not drawn)	-	-	-	-	-	.	.
COc1ccc(-n2c(-c3ccc(Cl)cc3)c[nH]c2=S)cc1	38	-	-	-	-	33	-
CC(C)Cn1c(N)c(S(=O)(=O)c2cccs2)c2nc3ccccc3nc21	38	-	-	-	-	-	-
COc1ccc(NC(=O)COc2ccccc2)cc1Cl	-	-	-	-	-	.	.
C=CC[n+]1c(-c2ccc(Cl)cc2Cl)csc1Nc1c(C)n(C)n(-c2ccccc2)c1=O	36	-	-	-	-	-	-
CC(=O)Nc1ccc(C(=O)N2CCCCC2c2cc(C(=O)N3CCOCC3)no2)cc1 (stereo not drawn)	.	.	.	.	-	.	.
CCS(=O)(=O)Nc1cccc(C(=O)CC2(O)C(=O)Nc3ccccc32)c1 (stereo not drawn)	-	-	-	-	-	.	.
SMILES	HTR5A inv ag	HTR5A ag ctr	MOR-DOR inv ag-1	OPRM1-OPRD1 ag	HTR2A ag	MOR-DOR inv ag-2	HTR5A inv conf
CC(=O)N1CCc2c(sc(NC(=O)c3ccc([N+](=O)[O-])o3)c2C#N)C1	32	-	-	-	-	-	-
O=C(COC(=O)CNC(=O)c1cccc([N+](=O)[O-])c1)Nc1cccc(S(=O)(=O)N2CCCC2)c1	-	-	-	-	-	.	.
N#CCCN=C(NS(=O)(=O)c1ccccc1)c1ccccc1	22	-	-	-	-	-	-
COc1ccccc1-c1ccc(SCc2ccc(C)cc2)nn1	-	-	-	-	-	.	.
NC(=NCc1ccccc1)C(N=Nc1ccccc1)C(=O)NCc1ccccc1 (stereo not drawn)	30	-	-	-	-	-	-
Clc1ccc(C(c2cccs2)N2CCNCC2)cc1 (stereo not drawn)	.	.	.	.	-	.	.
Cc1cc(N(CCO)CCO)ccc1N=Nc1cc(F)ccc1F	27	-	-	-	-	-	-
CC(C)Oc1cccc(C(=O)N/N=C/c2ccoc2)c1	-	-	-	-	-	.	.
COc1cccc(CNC(=O)CCC(=O)N2Cc3cccc(OC)c3Oc3ncccc32)c1OC	-	-	-	-	-	.	.
COc1ccc(NC(=O)c2ccc(NC(=O)c3nc4nccc(C)n4n3)cc2)cc1	36	-	-	-	-	-	-
CCOC(=O)c1c(N)n(C2CC(C)(C)NC(C)(C)C2)c2nc3ccccc3nc12	37	-	-	-	-	-	-
N#CCSc1nnc(-c2ccc3c(c2)OCO3)o1	25	-	-	-	-	-	-
CCOc1cccc(/C=C/c2ccc3cccc(O)c3n2)c1OC	53	-	-	-	-	-	-
COCCN(C(=O)COC(=O)c1cc(C)oc1C)c1c(N)n(Cc2ccccc2)c(=O)[nH]c1=O	65	-	-	-	-	-	-
O=C(CC12CCC(CC1)C2)NCc1ccc2c(c1)OCO2	27	-	-	-	-	-	-
COc1cc(/C=C2\SC(=S)N(NC(=O)c3cccnc3)C2=O)ccc1O	22	-	-	-	-	-	-
O=C1C=CC2(C=C1)O[C@H](Cc1ccccc1)[C@@H](Cc1ccccc1)O2	-	-	-	-	-	.	.
C/C(=N\Nc1cc(-c2ccccc2)nc(-c2ccccc2)n1)c1ccc(O)c(C)c1	49	-	-	-	-	-	-
CN(C)CCNC(=S)Nc1cccc(Cl)c1	-	-	-	-	-	.	.
O=C1C=CC(n2cc(F)c(=O)[nH]c2=O)O1 (stereo not drawn)	.	.	.	.	-	.	.
COc1ccccc1CNC(=O)Nc1nc(C(N)Cc2ccc(Cl)cc2)cs1 (stereo not drawn)	.	.	.	.	-	.	.
O=C(NN1C(=O)/C(=C/c2ccc(O)c(O)c2)SC1=S)c1ccccc1	31	-	-	-	-	-	-
CSc1ccc(NC(=O)NCc2ccccc2)cc1	31	-	-	-	-	-	-
CCCCN1C(=O)C(CC(=O)NCCCN(C)C)CC(C(=O)N2CCCCCC2)=C1C (stereo not drawn)	.	.	.	.	-	.	.
Cc1ccc(S(=O)(=O)Nc2ccccc2C(=O)Nc2nc(-c3ccc(F)cc3)cs2)cc1	-	-	-	-	-	.	.
Nc1cc(Br)cc2c1[nH]c(=O)c1ccccc12	.	.	.	.	-	.	.
CC1(C)CN(c2ccc(C(=O)c3ccccc3)cc2)C1=O	-	-	-	-	-	.	.
CCN(CC)C(=O)CSc1nc2ccccc2c(=O)n1OC(C)C	38	-	-	-	-	-	-
NC(=O)C1CCN(C(=O)c2cc3ccccn3n2)CC1	-	-	-	-	-	.	.
COc1cc(/C=C2/SC(=S)N(CC3CCCO3)C2=O)ccc1O (stereo not drawn)	44	-	-	-	-	-	-
